Assay results as given in PubChem BioAssay (NCI).
Compounds without any hit were thinned out: in the full panel of roughly 79,000, 15% have a hit. Unmarked numbers belong to inactive results. No stated cut-off is given here; in the data, active means growth inhibition above about 70%; inactive means the rest.

Assay: NCI Yeast Anticancer Drug Screen. Data for the wt2 strain (AID 169);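 further: 0% = growth of vehicle-treated yeast cultures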
Details: S. cerevisiae wt2 strain growth inhibition; at 1.2 µM; active compounds read high
Method in brief: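 This strain belongs to a panel of yeast strains with defined genetic alterations in DNA damage repair or cell cycle control. Compounds are applied, and growth inhibition is measured against vehicle-treated cultures.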

Compound | growth inhibition [%]
CCOP(=O)(OCC)C(Cc1ccccc1)N=C(c1ccccc1)c1ccccc1 (stereo not drawn) | 6
CCc1ncnc2cc(OCC3CO3)c(OC)cc12 (stereo not drawn) | -26
CCOC(=O)[C@H]1Nc2ccccc2C2c3ccccc3CC21 (stereo partly drawn) | -31
O=CNc1ccc2c(c1)C(=O)c1ccccc1-2 | -2
CCOc1ccc2c(c1)c(CC(=O)O)cn2C | -3
OC1CSCCCSCCSCCCSC1 | -30
N#Cc1c(N)[nH]c2ccc(Sc3ccccc3)cc12 | 0
Cc1ccc(-c2ccc(Nc3c4ccccc4nc4ccccc34)cc2)cn1 | -14
c1ccc2c(c1)NC(NC1Nc3ccccc3N1)N2 | 0
OC(COc1cccc2ccccc12)CN1CCOCC1 (stereo not drawn) | 17
CCC/C(Cl)=N\OC(=O)Nc1ccc(Br)cc1 | 25
COc1ccc(/C=C2\SC(=S)N(/C=C/c3nc4ccccc4[nH]c3=O)C2=O)cc1OC | 1
O=C(NNc1ccnc2cc(Cl)ccc12)/C(=C\c1ccccc1Cl)NC(=O)c1ccccc1 | 4
CSC1=NNC(SC)=NN1 | -2
Cc1c(C2=C(Br)C(=O)N(C)C2=O)c(=O)n(C)c(=O)n1C | 0
NCCNc1ccc(NCCN)c2c1C(=O)c1c(O)ccc(O)c1C2=O | -15
Cn1c(=O)c(-c2ccccc2)c(N=[N+]=[N-])c2ccccc21 | -35
CCCCCCCCCCCCCCCCCCOCC(O)COP(=O)(O)OCC1OC(n2cc(F)c(=O)[nH]c2=O)CC1O (stereo not drawn) | -57
CCS(=O)(=O)c1ccc(/C=C/C=N/NC(=S)NCC(C)C)cc1 | -8
CCC(=O)Oc1c(Cl)cc(Cl)c2ccccc12 | -4

Compound | growth inhibition [%]
COc1cc2c3c(cccc3c1)C(=O)N(CCN(C)C)C2=O | -2
CN(C)c1ccc(C(C#N)=C(C#N)C#N)cc1 | -2
O=C(CCCN1CCC2(CC1)CC(=O)N(N1CCCCCC1)C2=O)c1ccc(F)cc1 | 20
O=C1C2C(C(=O)N1c1ccc(OCc3ccccc3)cc1)C1c3ccccc3C2C2CCCCN21 (stereo not drawn) | -3
CCN(CC)CCC(=O)c1ccc(Oc2ccc(F)cc2)cc1 | 17
O=Nc1c(NO)ccc2nn(-c3ccccc3)nc12 | 25
CC(=O)SCCC[Si](C)(C)CCCSC(C)=O | -1
O=C(O)C1CCCCC1c1c2ccc(=O)c(O)c-2oc2c(O)c(O)ccc12 (stereo not drawn) | -32
Cc1ccc(NN(NC(=O)OC(C)C)C(=O)OC(C)C)cc1 | -1
O=C1c2ccccc2C(=O)c2cc(CBr)ccc21 | 9
Cc1c(C(Cc2ccccc2N(C)C(=O)/C=C\C(=O)O)c2c[nH]c3ccccc23)c2ccccc2n1C (stereo not drawn) | -3
CC(C)/C(Cl)=N\OC(=O)Nc1ccc(F)cc1 | -1
O=C1OC(=O)C2CCCC3CCCC1C32 (stereo not drawn) | 36
CCOC(=O)C(NC(=O)c1ccccc1)(N1CCN(c2cc3c(cc2F)c(=O)c(C(=O)O)cn3C2CC2)CC1)C(F)(F)F (stereo not drawn) | -1
COc1ccc(NC(=S)N/N=C(\c2ccccc2)c2ccccn2)cc1 | -4
C=CCC1=C(C)C(OC(=O)/C=C/c2ccccc2)CC1=O (stereo not drawn) | -10
NNc1c(F)c(F)cc(F)c1F | -27
COP(=O)(OC)/C(=C\C1=CN(C(c2ccccc2)(c2ccccc2)c2ccccc2)CN1)NC=O | -10
COC(=O)c1cc(-c2ccc(C)cc2)[nH]c(=O)c1C#N | -2

Same assay, conditions: S. cerevisiae wt2 strain growth inhibition; at 3.7 µM; active compounds read high

Compound | growth inhibition [%]
CCOP(=O)(OCC)C(Cc1ccccc1)N=C(c1ccccc1)c1ccccc1 (stereo not drawn) | 6
CCc1ncnc2cc(OCC3CO3)c(OC)cc12 (stereo not drawn) | -15
CCOC(=O)[C@H]1Nc2ccccc2C2c3ccccc3CC21 (stereo partly drawn) | -25
O=CNc1ccc2c(c1)C(=O)c1ccccc1-2 | 0
CCOc1ccc2c(c1)c(CC(=O)O)cn2C | -3
OC1CSCCCSCCSCCCSC1 | -17
N#Cc1c(N)[nH]c2ccc(Sc3ccccc3)cc12 | 1
Cc1ccc(-c2ccc(Nc3c4ccccc4nc4ccccc34)cc2)cn1 | 2
c1ccc2c(c1)NC(NC1Nc3ccccc3N1)N2 | 0
OC(COc1cccc2ccccc12)CN1CCOCC1 (stereo not drawn) | 27
CCC/C(Cl)=N\OC(=O)Nc1ccc(Br)cc1 | 33
COc1ccc(/C=C2\SC(=S)N(/C=C/c3nc4ccccc4[nH]c3=O)C2=O)cc1OC | 3
O=C(NNc1ccnc2cc(Cl)ccc12)/C(=C\c1ccccc1Cl)NC(=O)c1ccccc1 | 28
CSC1=NNC(SC)=NN1 | 1
Cc1c(C2=C(Br)C(=O)N(C)C2=O)c(=O)n(C)c(=O)n1C | 3
NCCNc1ccc(NCCN)c2c1C(=O)c1c(O)ccc(O)c1C2=O | 2
Cn1c(=O)c(-c2ccccc2)c(N=[N+]=[N-])c2ccccc21 | -29
CCCCCCCCCCCCCCCCCCOCC(O)COP(=O)(O)OCC1OC(n2cc(F)c(=O)[nH]c2=O)CC1O (stereo not drawn) | -83
CCS(=O)(=O)c1ccc(/C=C/C=N/NC(=S)NCC(C)C)cc1 | -5
CCC(=O)Oc1c(Cl)cc(Cl)c2ccccc12 | -5

Compound | growth inhibition [%]
COc1cc2c3c(cccc3c1)C(=O)N(CCN(C)C)C2=O | 1
CN(C)c1ccc(C(C#N)=C(C#N)C#N)cc1 | 0
O=C(CCCN1CCC2(CC1)CC(=O)N(N1CCCCCC1)C2=O)c1ccc(F)cc1 | 32
O=C1C2C(C(=O)N1c1ccc(OCc3ccccc3)cc1)C1c3ccccc3C2C2CCCCN21 (stereo not drawn) | -4
CCN(CC)CCC(=O)c1ccc(Oc2ccc(F)cc2)cc1 | 21
O=Nc1c(NO)ccc2nn(-c3ccccc3)nc12 | 41
CC(=O)SCCC[Si](C)(C)CCCSC(C)=O | -9
O=C(O)C1CCCCC1c1c2ccc(=O)c(O)c-2oc2c(O)c(O)ccc12 (stereo not drawn) | -23
Cc1ccc(NN(NC(=O)OC(C)C)C(=O)OC(C)C)cc1 | -1
O=C1c2ccccc2C(=O)c2cc(CBr)ccc21 | 3
Cc1c(C(Cc2ccccc2N(C)C(=O)/C=C\C(=O)O)c2c[nH]c3ccccc23)c2ccccc2n1C (stereo not drawn) | -4
CC(C)/C(Cl)=N\OC(=O)Nc1ccc(F)cc1 | -2
O=C1OC(=O)C2CCCC3CCCC1C32 (stereo not drawn) | 62
CCOC(=O)C(NC(=O)c1ccccc1)(N1CCN(c2cc3c(cc2F)c(=O)c(C(=O)O)cn3C2CC2)CC1)C(F)(F)F (stereo not drawn) | -2
COc1ccc(NC(=S)N/N=C(\c2ccccc2)c2ccccn2)cc1 | -4
C=CCC1=C(C)C(OC(=O)/C=C/c2ccccc2)CC1=O (stereo not drawn) | -11
NNc1c(F)c(F)cc(F)c1F | -24
COP(=O)(OC)/C(=C\C1=CN(C(c2ccccc2)(c2ccccc2)c2ccccc2)CN1)NC=O | -13
COC(=O)c1cc(-c2ccc(C)cc2)[nH]c(=O)c1C#N | 0
